Measured values: PubChem BioAssay (Tox21)
Values joined by “and” are separate entries in the source; they are usually repeats but may differ in a detail not shown here. Identical values can stand only once. Inconclusive results are not listed. Active and inactive are the calls of the source. Calls come from the whole dose curve. Starred links: 1 amine or outer side, 2 acyl side, 3 side chain; linkers in the order of their positions; H or OH if unused. Positions of bridges follow the written chain, without caps; N, C: chain ends. Non-standard residues stand in square brackets, D forms with d. Residues, ends and D or L forms follow the SMILES beside them. Chains are numbered I, II in the order given. Actinocin(9to1) = Cc1c2oc3c(C)ccc(C(=O)[*:1])c3nc-2c(C(=O)[*:2])c(N)c1=O; NMeV = CN[C@H](C(=O)O)C(C)C; Sar = CNCC(=O)O

Tests used:
[1] = biological target: Acetylcholinesterase (Homo sapiens) (UniProt P22303); assay: Acetylcholinesterase (AChE) small molecule antagonists: colormetric cell-based qHTS assay (AID 1347395); note: nearly all actives have a fitted effect of over 30% in size
Outline: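 In this cell-based qHTS, attached SH-SY5Y cells were treated with test chemicals for 30 min, after which acetylthiocholine hydrolysis was followed by DTNB colour development over 90 min at 37 C.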

[2] = biological target: Acetylcholinesterase (Homo sapiens) (UniProt P22303); assay: Acetylcholinesterase (AChE) small molecule antagonists: enzyme-based qHTS assay (AID 1347397); conditions: Potency: AChE enzyme activity inhibition; outcome: AChE enzyme activity inhibition; note: nearly all actives have a fitted effect of over 55% in size; note: potency is the fitted concentration of half-maximal effect
Outline: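 Compound or DMSO vehicle was pin-transferred onto recombinant human AChE (50 mU/mL as dispensed) and left 30 min at room temperature. Acetylthiocholine with DTNB then started the reaction, read colorimetrically 10 min later.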

[3] = biological target: Acetylcholinesterase (Homo sapiens) (UniProt P22303); assay: Acetylcholinesterase (AChE) small molecule antagonists: fluorescence cell-based qHTS assay (AID 1347398); conditions: Potency: AChE activity; outcome: AChE activity; note: nearly all actives have a fitted effect of over 50% in size
Outline: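 Using neuroblastoma SH-SY5Y cells as the enzyme source, test chemicals are preincubated 30 min at 37 C; AChE-driven acetylthiocholine cleavage is then quantified by thiocholine-dependent Thiolite Green fluorescence after 40 min at room temperature.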

[4] = biological target: Acetylcholinesterase (Homo sapiens) (UniProt P22303); assay: Acetylcholinesterase (AChE) small molecule antagonists: enzyme-based qHTS assay with human liver microsomes (AID 1347399); conditions: Potency: qHTS inhibition; outcome: qHTS inhibition; note: nearly all actives have a fitted effect of over 60% in size
Outline: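 Recombinant human AChE (50 mU/mL in the enzyme mix) and human liver microsomes (0.25 mg/mL final) were preincubated with compound and NADPH (0.25 mg/mL final) for 30 min at 37 C. Acetylthiocholine/DTNB was then added; thiocholine was read colorimetrically after 10 min at room temperature.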
% is set by controls: 0 for no effect and ±100 for the full control effect.

Chain of Acetylcholinesterase (Homo sapiens) (P22303 whole entry, looked up): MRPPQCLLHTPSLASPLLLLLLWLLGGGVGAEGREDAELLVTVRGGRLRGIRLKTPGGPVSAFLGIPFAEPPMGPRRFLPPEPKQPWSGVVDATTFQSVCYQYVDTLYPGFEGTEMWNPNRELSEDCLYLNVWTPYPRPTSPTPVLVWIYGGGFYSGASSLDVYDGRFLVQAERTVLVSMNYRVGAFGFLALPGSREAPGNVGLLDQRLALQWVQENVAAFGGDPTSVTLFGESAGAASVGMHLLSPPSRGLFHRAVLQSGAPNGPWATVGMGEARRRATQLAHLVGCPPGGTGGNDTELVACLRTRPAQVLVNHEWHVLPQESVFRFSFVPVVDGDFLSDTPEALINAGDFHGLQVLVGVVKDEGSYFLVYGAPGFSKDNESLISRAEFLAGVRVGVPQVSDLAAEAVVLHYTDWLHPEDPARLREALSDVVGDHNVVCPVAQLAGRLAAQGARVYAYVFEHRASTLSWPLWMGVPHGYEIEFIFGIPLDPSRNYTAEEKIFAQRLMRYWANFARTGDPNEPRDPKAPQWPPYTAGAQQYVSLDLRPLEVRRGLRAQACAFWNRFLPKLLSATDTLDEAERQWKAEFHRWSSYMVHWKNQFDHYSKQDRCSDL

CC1(C)CC(N=C=O)CC(C)(CN=C=O)C1 (centres undefined)
inactive: Potency [1] | Potency [2] | Potency [3] | Potency [4]

CCOC(=O)NCCOc1ccc(Oc2ccccc2)cc1
inactive: Potency [1] | Potency [2] | Potency [3] | Potency [4]

Oc1ccc2c(c1)-c1ccccc1C2
inactive: Potency [1] | Potency [2] | Potency [3] | Potency [4]

Cc1cc(Cc2cc(C)cc(C(C)(C)C)c2O)c(O)c(C(C)(C)C)c1
inactive: Potency [1] | Potency [2] | Potency [3] | Potency [4]

Oc1c(I)cc(I)c2cccnc12
inactive: Potency [1] | Potency [2] | Potency [3] | Potency [4]

C1CNCCN1
inactive: outcome [1] | outcome [2] | outcome [3] | outcome [4]

CCCc1nc2c(C)cc(-c3nc4ccccc4n3C)cc2n1Cc1ccc(-c2ccccc2C(=O)O)cc1
inactive: Potency [1] | Potency [2] | Potency [3] | Potency [4]

O=C(Oc1ccccc1)c1ccccc1
inactive: Potency [1] | Potency [2] | Potency [3] | Potency [4]

O=C1CCCCCN1
inactive: Potency [1] | Potency [2] | Potency [3] | Potency [4]

Cc1cc(S(=O)(=O)O)c(N)cc1Cl
inactive: Potency [1] | Potency [2] | Potency [3] | Potency [4]

C[C@@H]1NC(=O)[C@@H](N)CNC(=O)[C@H](C2CCNC(N)=N2)NC(=O)/C(=C/NC(N)=O)NC(=O)[C@H](CNC(=O)C[C@@H](N)CCCN)NC1=O (some centres undefined)
inactive: activity, negative = inhibition [1] -1.67% [at 0.435 µM] | activity change, negative = inhibition [2] -0.97% [at 0.435 µM] | activity change, negative = inhibition [3] 6.12% [at 0.439 µM] | activity change, negative = inhibition [4] -1.43% [at 0.435 µM]

Cc1cccc(C)c1NC(=O)CN1CCCCCC1
inactive: Potency [1] | Potency [2] | Potency [3] | Potency [4]

N[C@@H](CCC(=O)O)C(=O)O
inactive: Potency [1] | Potency [2] | Potency [3] | Potency [4]

Nc1ccc(S(=O)(=O)O)cc1
inactive: Potency [1] | Potency [2] | Potency [3] | Potency [4]

Cc1ccc(Cl)cc1N
inactive: Potency [1] | Potency [2] | Potency [3] | Potency [4]

Nc1ccccc1S(=O)(=O)O
inactive: Potency [1] | Potency [2] | Potency [3] | Potency [4]

CC(C)CCCCCOC(=O)CCCCC(=O)OCCCCCC(C)C
inactive: Potency [1] | Potency [2] | Potency [3] | Potency [4]

CC(C)(C)c1cc(/C=C2\SC(=N)NC2=O)cc(C(C)(C)C)c1O
inactive: outcome [1] | outcome [2] | outcome [3] | outcome [4]

O=c1[nH]c(=O)c2cn[nH]c2[nH]1
inactive: Potency [1] | Potency [2] | Potency [3] | Potency [4]

CC1=CC(=O)CC(C)(C)C1(O)/C=C/C(C)=C\C(=O)O (centres undefined)
inactive: Potency [1] | Potency [2] | Potency [3] | Potency [4]

O=c1c(-c2ccc(O)cc2)coc2cc(O)cc(O)c12
inactive: Potency [1] | Potency [2] | Potency [3] | Potency [4]

CC(C)(C)c1n[nH]c(=O)n(N)c1=O
inactive: Potency [1] | Potency [2] | Potency [3] | Potency [4]

CCCCOCCOCCSC#N
inactive: Potency [1] | Potency [2] | Potency [3] | Potency [4]

CC(O)C#CC(C)O (centres undefined)
inactive: Potency [1] | Potency [2] | Potency [3] | Potency [4]

O=C(O)c1cn(C2CC2)c2cc(Cl)c(F)cc2c1=O
inactive: Potency [1] | Potency [2] | Potency [3] | Potency [4]

Cc1c2oc3c(C)ccc(C(=O)N[C@@H]4C(=O)N[C@H](C(C)C)C(=O)N5CCC[C@H]5C(=O)N(C)CC(=O)N(C)[C@@H](C(C)C)C(=O)O[C@@H]4C)c3nc-2c(C(=O)N[C@@H]2C(=O)N[C@H](C(C)C)C(=O)N3CCC[C@H]3C(=O)N(C)CC(=O)N(C)[C@@H](C(C)C)C(=O)O[C@@H]2C)c(N)c1=O (I: T[dV]P[Sar][NMeV] / II: T[dV]P[Sar][NMeV]; ester I:1-I:C, II:1-II:C; linker I:N-II:N via Actinocin(9to1))
inactive: Potency [1] | Potency [2] | Potency [3] | Potency [4]

CC(COc1ccc(C(C)(C)C)cc1)OS(=O)OCCCl (centres undefined)
inactive: Potency [1] | Potency [2] | Potency [3] | Potency [4]

CCC(C)N (centres undefined)
inactive: Potency [1] | Potency [2] | Potency [3] | Potency [4]

CC(=O)N(CC(O)CO)c1c(I)c(C(=O)NCCO)c(I)c(C(=O)NCC(O)CO)c1I (centres undefined)
inactive: Potency [1] | Potency [2] | Potency [3] | Potency [4]

c1cnc2cc3c(cc2n1)C1CNCC3C1
inactive: Potency [1] | Potency [2] | Potency [3] | Potency [4]

CNC(=O)[C@H]1O[C@@H](n2cnc3c(NCc4cc(Cl)ccc4OCc4cc(C)no4)ncnc32)[C@H](O)[C@@H]1N
inactive: Potency [1] | Potency [2] | Potency [3] | Potency [4]

COc1ccc(N)c([N+](=O)[O-])c1
inactive: Potency [1] | Potency [2] | Potency [3] | Potency [4]

Nc1ccc(C(=O)Nc2ccccc2N)cc1
inactive: Potency [1] | Potency [2] | Potency [3] | Potency [4]

CC(C)(c1cc(Br)c(O)c(Br)c1)c1cc(Br)c(O)c(Br)c1
active: Potency [2] 39.8 µM and 70.8 µM and 67.2 µM
inactive: Potency [1] | Potency [3] | Potency [4]

COC(=O)c1ccc(O)cc1
inactive: Potency [1] | Potency [2] | Potency [3] | Potency [4]

CCCCCCC/C=C/C=O
inactive: Potency [1] | Potency [2] | Potency [3] | Potency [4]

O=C1c2cccc(O)c2C(=O)c2c(O)cc(CO)cc21
inactive: Potency [1] | Potency [2] | Potency [3] | Potency [4]

CCc1ccccc1CC
inactive: Potency [1] | Potency [2] | Potency [3] | Potency [4]

OCC1CC=CCC1 (centres undefined)
inactive: Potency [1] | Potency [2] | Potency [3] | Potency [4]

O=C(CCN1CCN(CCO)CC1)N1c2ccccc2Sc2ccc(C(F)(F)F)cc21
inactive: Potency [1] | Potency [2] | Potency [3] | Potency [4]

CC(=O)OCCC1CCCCC1
inactive: Potency [1] | Potency [2] | Potency [3] | Potency [4]
